According to PubChem BioAssay AID1159580 (chemical genetic matrix, 2015):
“And” between values parts separate entries of the source, which are not always exact repeats. Equal entries are not always repeated. Screen size: about 5,500 compounds; about 2,000 (36%) were called active. Roughly 18% stayed inconclusive and do not appear here. No stated cut-off is given here; in the data, active means normalized growth mostly below about 0.91 (no sharp cut-off); inconclusive means no clear call, values can overlap the other calls; inactive means mostly above about 0.92. The list shows a part of the results.

Assay: chemical genetic growth profiling, strain panel (AID 1159580);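 further: tested at 20 µM; growth read once vehicle control cultures reached saturation at 30 °C; 1 = growth at the plate median or of vehicle wells; lower values mean less growth of the strain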
Settings: S. cerevisiae deletion strains, growth OD

Measured: normalized growth

CNC(C)C(O)c1ccccc1 (stereo not drawn)
inactive: locus YAL013W, strain DEP1, hits give low values 1 | locus YAL021C, strain ccr4, hits give low values 1.02 | locus YAL026C, strain drs2, hits give low values 0.997 | locus YAL030W, strain snc1, hits give low values 1.01 | locus YBL061C, strain skt5, hits give low values 1 | locus YBR009C, strain hhf1, hits give low values 0.993 | locus YBR021W, strain FUR4, hits give low values 1.01 | locus YBR023C, strain chs3, hits give low values 1.01 | locus YBR171W, strain sec66, hits give low values 1.02 | locus YBR229C, strain ROT2, hits give low values 1 | locus YBR231C, strain swc5, hits give low values 1.02 | locus YBR279W, strain paf1, hits give low values 1.01 | locus YCL011C, strain gbp2, hits give low values 1.01 | locus YCL016C, strain dcc1, hits give low values 1 | locus YCL029C, strain bik1, hits give low values 1.02 | locus YCL061C, strain MRC1, hits give low values 1.02 | locus YCL069W, strain vba3, hits give low values 1.02 | locus YCR088W, strain abp1, hits give low values 1.02 | locus YDL005C, strain med2, hits give low values 1.02 | locus YDL035C, strain GPR1, hits give low values 1.01 | locus YDL040C, strain nat1, hits give low values 1.01 | locus YDL074C, strain BRE1, hits give low values 1.02 | locus YDL101C, strain DUN1, hits give low values 1 | locus YDL134C, strain PPH21, hits give low values 1.01 | locus YDL185W, strain tfp1, hits give low values 1.01 | locus YDL192W, strain arf1, hits give low values 1.03 | locus YDR001C, strain nth1, hits give low values 1.01 | locus YDR069C, strain doa4, hits give low values 1.02 | locus YDR101C, strain arx1, hits give low values 1.03 | locus YDR137W, strain rgp1, hits give low values 1.03 | locus YDR150W, strain NUM1, hits give low values 1 | locus YDR159W, strain sac3, hits give low values 0.99 | locus YDR162C, strain NBP2, hits give low values 1 | locus YDR195W, strain ref2 0.995 | locus YDR297W, strain sur2, hits give low values 1.01 | locus YDR318W, strain mcm21, hits give low values 1.02 | locus YDR334W, strain swr1, hits give low values 1.02 | locus YDR335W, strain msn5, hits give low values 1.01 | locus YDR388W, hits give low values 1.02 | locus YDR392W, strain spt3, hits give low values 1 | locus YDR502C, strain sam2, hits give low values 1.02 | locus YEL003W, strain gim4, hits give low values 1.02 | locus YEL037C, strain rad23, hits give low values 1.01 | locus YEL061C, strain CIN8 (second series), hits give low values 1.02 | locus YEL061C, strain CIN8, hits give low values 1 | locus YER015W, strain faa2, hits give low values 1.02 | locus YER016W, strain bim1, hits give low values 1.01 | locus YER110C, hits give low values 1.04 | locus YER111C, strain swi4, hits give low values 1.01 | locus YER155C, strain BEM2 (second series), hits give low values 1.02 | locus YER155C, strain BEM2, hits give low values 1 | locus YER167W, strain BCK2, hits give low values 1 | locus YFR010W, strain ubp6, hits give low values 1.03 | locus YGL078C, strain dbp3, hits give low values 1.03 | locus YGL086W, strain mad1, hits give low values 1 | locus YGL167C, strain pmr1, hits give low values 1.02 | locus YGL173C, strain kem1, hits give low values 1.01 | locus YGL227W, strain vid30, hits give low values 1.01 | locus YGL240W, strain doc1, hits give low values 1.04 | locus YGL248W, strain PDE1, hits give low values 1.01 | locus YGL253W, strain hxk2, hits give low values 1.01 | locus YGR078C, strain PAC10, hits give low values 1.01 | locus YGR135W, strain pre9, hits give low values 1.03 | locus YGR252W, strain gcn5, hits give low values 1.01 | locus YHR013C, strain ard1, hits give low values 1.02 | locus YHR027C, strain rpn1, hits give low values 1.02 | locus YHR030C, strain SLT2, hits give low values 1 and 1.02 | locus YHR079C, strain IRE1 (second series), hits give low values 1.02 | locus YHR079C, strain IRE1, hits give low values 1.04 | locus YHR094C, strain hxt1, hits give low values 1.03 | locus YHR129C, strain ARP1, hits give low values 1 | locus YHR142W, strain chs7, hits give low values 1.02 | locus YHR200W, strain rpn10, hits give low values 1.02 | locus YIL066C, strain RNR3, hits give low values 1 | locus YIL073C, strain SPO22, hits give low values 1.06 | locus YIL125W, strain kgd1, hits give low values 1.02 | locus YIR030C, strain dcg1, hits give low values 1.02 | locus YJL092W, strain hpr5, hits give low values 1.01 | locus YJL095W, strain BCK1 (second series), hits give low values 1.01 | locus YJL095W, strain BCK1, hits give low values 0.99 and 0.983 | locus YJL115W, strain asf1, hits give low values 1.03 | locus YJL129C, strain trk1, hits give low values 1.03 | locus YJL134W, strain LCB3, hits give low values 1 | locus YJL154C, strain vps35, hits give low values 1.01 | locus YJL164C, strain tpk1, hits give low values 1.01 | locus YJL166W, strain qcr8, hits give low values 1.03 | locus YJL168C, strain set2, hits give low values 1.02 | locus YJL187C, strain SWE1 (second series), hits give low values 1
